This passage reports Potency and outcome results from PubChem BioAssay (Tox21).

The nature of experiment [1]: Nuclear factor erythroid 2-related factor 2/antioxidant responsive element (Nrf2/ARE) small molecule agonists: qHTS cell viability counter screen in human keratinocytes (AID 1919968; active = well fitted curve in the direction sought with a large enough effect in the repeat runs; an effect the other way counts as inactive or inconclusive; note: nearly all actives have a fitted effect of over 55% in size). The method, boiled down:
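CellTiter-Fluor fluorescence, read 1 h after reagent, gave viability in the same wells as the ARE-luciferase assay. KeratinoSens cells (1,500/well) had 23 h compound exposure at 37 C/5% CO2 following 5 h plating.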
(In general: qHTS replaces the single test concentration by a dilution series.)

Experiment [2] can be described thus: Nuclear factor erythroid 2-related factor 2/antioxidant responsive element (Nrf2/ARE) small molecule agonists: luciferase reporter gene qHTS assay in human keratinocytes (AID 1919969). Note: nearly all actives have a fitted effect of over 35% in size. Note: potency is the fitted concentration of half-maximal effect.
Experiment [3] addresses Gonadotropin-releasing hormone receptor (Homo sapiens) (UniProt P30968). As to the kind of experiment: Human gonadotropin-releasing hormone receptor (GnRHR) small molecule agonists, calcium flux assay in GnRHR-HEK293 cells (AID 1920063). Note: nearly all actives have a fitted effect of over 35% in size. The method, boiled down: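 Agonist mode: compounds at 15 concentrations, in triplicate, went onto calcium dye-loaded GnRHR-HEK293 cells. Intracellular calcium was then followed as 480/540 nm fluorescence at 1 s intervals over 3 min.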

The target in experiment [4] is KiSS-1 receptor (Homo sapiens) (UniProt Q969F8). As to the kind of experiment: Human kisspeptin (KISS1R) small molecule agonists, calcium flux assay in KISS1R-HEK293 cells (AID 1920064; active = well fitted curve in the direction sought with a large enough effect in the repeat runs; an effect the other way counts as inactive or inconclusive). The method, boiled down:
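Agonist mode: intracellular calcium rise tracked at 1 s intervals over 3 min (480/540 nm) immediately after compound addition to dye-loaded KISS1R-HEK293 stable cells. Each compound tested at 15 concentrations in triplicate.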

Experiment [5] in a line: G protein-coupled receptor (GPCR) small molecule agonists, calcium flux assay: HEK293 wild type cell line counter screen (AID 1920065). The method, boiled down: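 Calcium flux counter screen: compound added in agonist mode at 15 concentrations in triplicate to dye-loaded parental HEK293 cells. Fluorescence (480/540) read kinetically for 3 min; ATP served as positive control.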
For orientation: Calcium assays in cells follow changes in intracellular calcium, usually with a dye or a luminescent sensor.

Experiment [6] is described as follows: p53 small molecule agonists, cell-based qHTS assay with rat liver microsomes (AID 1963578). The method, boiled down: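 Quantitative HTS of the Tox21 10K library: p53RE-bla cells, rat liver microsomes plus NADPH at 0.5 mg/mL final each, 16 h at 37 C, beta-lactamase fluorescence detection.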
Experiment [7] in a line: p53 small molecule agonists, cell-based qHTS assay with human liver microsomes: qHTS cell viability counter screen (AID 1963579). Note: nearly all actives have a fitted effect of over 45% in size. The method, boiled down: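 Viability of p53RE-bla cells is measured as CellTiter-Glo luminescence following a 16 h, 37 C incubation with compound, liver microsomes from human donors and NADPH.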
Experiment [8] in a line: p53 small molecule agonists, cell-based qHTS assay with rat liver microsomes: qHTS cell viability counter screen (AID 1963580). Note: nearly all actives have a fitted effect of over 45% in size. The method, boiled down:
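Cytotoxicity counter screen: intracellular ATP measured by CellTiter-Glo luminescence in the same wells as the beta-lactamase reporter read, on HCT-116 p53RE-bla cells exposed 16 h at 37 C to compounds with rat liver microsomes and NADPH, each 0.5 mg/mL final.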

Experiment [9] in a line: p53 small molecule agonists, cell-based qHTS assay: qHTS cell viability counter screen (AID 1963581). Note: nearly all actives have a fitted effect of over 45% in size. The method, boiled down: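 Counter screen read by CellTiter-Glo luminescence (ATP content, 30 min at room temperature), run in the same wells as the beta-lactamase reporter read. HCT-116 p53RE-bla cells saw compounds for 16 h at 37 C.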
Experiment [10] can be described thus: p53 small molecule agonists, cell-based qHTS assay (AID 1963582; active = well fitted activation curve with a large enough effect in the signal ratio in the repeat runs, not every such curve was filed as active; the % refers to the signal ratio). The method, boiled down: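 Read-out is beta-lactamase FRET fluorescence after 2 h at room temperature with LiveBLAzer B/G substrate. p53 response element-bla cells were treated 16 h at 37 C with compounds in DMSO, added 5 h after seeding.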
Experiment [11] has as its target 5-hydroxytryptamine receptor 2A (Homo sapiens) (UniProt P28223). As to the kind of experiment: 5-hydroxytryptamine receptor 2A (HTR2A) small molecule antagonists, cell-based qHTS assay (AID 1963586). Note: nearly all actives have a fitted effect of over 45% in size. The method, boiled down:
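CHO cells stably expressing human HTR2A were plated for 18 h at 37 C, then loaded with calcium dye for 1 h. Compounds were preincubated 5 min at room temperature before DOI (4 nM solution) was added. Kinetic fluorescence was read for 3 min.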

Experiment [12] has the same target. Briefly: 5-hydroxytryptamine receptor 2A (HTR2A) small molecule agonists, cell-based qHTS assay (AID 1963587). Note: nearly all actives have a fitted effect of over 30% in size. The method, boiled down: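 CHO cells stably expressing human HTR2A, plated 18 h, loaded with calcium dye 1 h at 37 C. Agonist mode: compounds added and intracellular calcium fluorescence recorded kinetically for 2 min at 1 sec intervals.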
Experiment [13] concerns the target Muscarinic acetylcholine receptor M1 (Homo sapiens) (UniProt P11229). As to the kind of experiment: Cholinergic receptor muscarinic 1 (CHRM1) small molecule antagonists, cell-based qHTS assay (AID 1963588). Note: nearly all actives have a fitted effect of over 40% in size. The method, boiled down: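 Compounds were tested at 15 concentrations in three independent runs. Dye-loaded CHRM1-CHO cells were exposed 5 min at room temperature before stimulation by acetylcholine added at 50nM. Intracellular calcium was read kinetically on FDSS for 3 min.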

For experiment [14] the target is unchanged. As to the kind of experiment: Cholinergic receptor muscarinic 1 (CHRM1) small molecule agonists, cell-based qHTS assay (AID 1963589). Note: nearly all actives have a fitted effect of over 35% in size. The method, boiled down:
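Agonist-mode calcium-flux screen: compounds at 15 concentrations, three independent runs, were pin-transferred onto dye-loaded human CHRM1-CHO cells. Fluorescence was then recorded kinetically every second over minutes.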

Experiment [15] is described as follows: cAMP Responsive Elements (CRE) small molecule agonists, cell-based qHTS assay (AID 1963590). The method, boiled down: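 Agonist mode: compound added to CRE-bla HEK 293T cells (2,000/well, 18 h after plating) for 3 h at 37 C/5% CO2. Reporter activity detected via FRET beta-lactamase substrate, 2 h room-temperature loading.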
Experiment [16] concerns the target Beta-2 adrenergic receptor (Homo sapiens) (UniProt P07550). As to the kind of experiment: Adrenergic beta2 receptor (ADRB2) small molecule antagonists, cell-based qHTS assay (AID 1963592). Note: nearly all actives have a fitted effect of over 50% in size. Note: potency is the fitted concentration of half-maximal effect. The method, boiled down:
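Assay format: CHO-ADRB2 cells, 18-20hr seeding at 37C/5% CO2, then compound plus 1nM isoproterenol agonist mix for 0.5hr RT. Homogeneous time-resolved fluorescence cAMP detection after 1hr, expressed as 665/615 nm ratio.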

The target of experiment [17] is D(2) dopamine receptor (Homo sapiens) (UniProt P14416). Briefly: Dopamine D2 receptor (DRD2) small molecule agonists, cell-based qHTS assay (AID 1963594). Note: nearly all actives have a fitted effect of over 35% in size. The method, boiled down:
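HEK293 cells stably expressing human DRD2, pre-treated with PDE inhibitor Ro20-1724 (0.1 mM final) and compound 10 min at room temperature, then stimulated with NKH477 (200nM […]) for 30 min. cAMP read by HTRF (665/620 nm).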

Experiment [18] has the same target. As to the kind of experiment: Dopamine D2 receptor (DRD2) small molecule antagonists, cell-based qHTS assay (AID 1963595; active = well fitted inhibition curve with a large enough effect in the signal ratio in the repeat runs, with a control signal flat; the % refers to the signal ratio; note: potency is the fitted concentration of half-maximal effect). The method, boiled down: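 In this cell-based antagonist screen, compounds act for 10 min at room temperature before a 30 min challenge with 12 nM quinpirole and 200 nM NKH477. cAMP is quantified by HTRF competition in DRD2-HEK293 cells containing 0.1 mM Ro20-1724.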

Experiment [19] in a line: cAMP Responsive Elements (CRE) small molecule antagonists, cell-based qHTS assay (AID 1963591; active = well fitted inhibition curve with a large enough effect in the signal ratio in the repeat runs, not every such curve was filed as active; the % refers to the signal ratio). The method, boiled down: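 Antagonist mode: compounds are added alongside the adenylyl cyclase activator NKH477 (0.25 uM final) to CRE-bla HEK293T cells for 3 h. LiveBLAzer FRET substrate, 2 h at room temperature, reports bla expression.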
The target of experiment [20] is Beta-2 adrenergic receptor (Homo sapiens) (UniProt P07550). Briefly: Adrenergic beta2 receptor (ADRB2) small molecule agonists, cell-based qHTS assay (AID 1963593).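 Note: CHO cells stably overexpressing human ADRB2.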 The method, boiled down: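 CHO cells stably over-expressing ADRB2 were plated overnight at 37C, then dosed with compounds plus a stimulation mix containing 100uM IBMX and 25uM Ro-20-1724 for 0.5hr at room temperature. cAMP was measured by HTRF competition, 1hr.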

Unmarked numbers belong to inactive results. Results filed as inconclusive are left out. Calls of active or inactive are those of the source. Unless noted, calls come from the whole dose curve.

Gonadotropin-releasing hormone receptor (Homo sapiens), sequence (P30968 whole entry, looked up): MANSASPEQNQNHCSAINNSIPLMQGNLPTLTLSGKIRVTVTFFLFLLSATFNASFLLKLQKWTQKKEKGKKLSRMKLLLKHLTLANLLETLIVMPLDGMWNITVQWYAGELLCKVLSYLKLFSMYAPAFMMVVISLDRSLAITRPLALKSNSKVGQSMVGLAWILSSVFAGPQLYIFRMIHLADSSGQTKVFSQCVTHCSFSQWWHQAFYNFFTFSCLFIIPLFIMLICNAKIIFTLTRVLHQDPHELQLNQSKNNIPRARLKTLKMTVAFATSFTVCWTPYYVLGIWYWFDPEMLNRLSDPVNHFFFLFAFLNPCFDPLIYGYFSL
5-hydroxytryptamine receptor 2A (Homo sapiens), sequence (P28223 whole entry, looked up): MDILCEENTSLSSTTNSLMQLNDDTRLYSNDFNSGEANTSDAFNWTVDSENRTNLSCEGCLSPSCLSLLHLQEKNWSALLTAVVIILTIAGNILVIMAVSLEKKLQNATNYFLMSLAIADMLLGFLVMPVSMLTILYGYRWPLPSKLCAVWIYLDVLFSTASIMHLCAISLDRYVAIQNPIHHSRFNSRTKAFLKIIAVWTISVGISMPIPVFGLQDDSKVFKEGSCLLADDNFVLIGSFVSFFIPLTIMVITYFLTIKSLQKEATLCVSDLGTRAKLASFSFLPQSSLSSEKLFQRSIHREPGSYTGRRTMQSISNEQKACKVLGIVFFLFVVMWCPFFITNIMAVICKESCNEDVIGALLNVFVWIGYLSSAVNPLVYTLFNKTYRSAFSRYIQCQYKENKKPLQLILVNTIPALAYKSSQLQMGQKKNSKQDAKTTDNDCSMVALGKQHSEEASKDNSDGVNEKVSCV
KiSS-1 receptor (Homo sapiens), sequence (Q969F8 whole entry, looked up): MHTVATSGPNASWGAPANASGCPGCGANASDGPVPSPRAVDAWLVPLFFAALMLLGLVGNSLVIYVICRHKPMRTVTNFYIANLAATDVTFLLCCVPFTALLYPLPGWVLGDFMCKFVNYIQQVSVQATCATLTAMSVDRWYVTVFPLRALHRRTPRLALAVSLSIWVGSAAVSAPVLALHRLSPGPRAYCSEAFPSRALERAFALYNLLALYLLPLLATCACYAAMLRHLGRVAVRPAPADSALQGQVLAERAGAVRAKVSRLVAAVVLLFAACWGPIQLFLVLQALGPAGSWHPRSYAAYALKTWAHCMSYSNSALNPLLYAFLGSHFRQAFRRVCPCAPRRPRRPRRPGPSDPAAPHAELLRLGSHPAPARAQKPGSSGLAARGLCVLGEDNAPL
Beta-2 adrenergic receptor (Homo sapiens), sequence (P07550 whole entry, looked up): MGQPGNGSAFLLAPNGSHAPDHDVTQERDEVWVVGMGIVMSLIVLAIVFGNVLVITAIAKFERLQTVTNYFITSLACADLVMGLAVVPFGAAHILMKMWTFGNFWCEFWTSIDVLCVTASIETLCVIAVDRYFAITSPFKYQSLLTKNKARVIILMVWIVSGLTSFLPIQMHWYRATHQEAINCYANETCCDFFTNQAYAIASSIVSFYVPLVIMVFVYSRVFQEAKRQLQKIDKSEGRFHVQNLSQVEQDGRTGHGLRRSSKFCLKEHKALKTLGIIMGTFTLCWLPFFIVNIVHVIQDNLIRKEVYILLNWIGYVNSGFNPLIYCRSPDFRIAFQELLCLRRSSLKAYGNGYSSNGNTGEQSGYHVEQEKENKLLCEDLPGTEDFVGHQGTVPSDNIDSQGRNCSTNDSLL
D(2) dopamine receptor (Homo sapiens), sequence (P14416 whole entry, looked up): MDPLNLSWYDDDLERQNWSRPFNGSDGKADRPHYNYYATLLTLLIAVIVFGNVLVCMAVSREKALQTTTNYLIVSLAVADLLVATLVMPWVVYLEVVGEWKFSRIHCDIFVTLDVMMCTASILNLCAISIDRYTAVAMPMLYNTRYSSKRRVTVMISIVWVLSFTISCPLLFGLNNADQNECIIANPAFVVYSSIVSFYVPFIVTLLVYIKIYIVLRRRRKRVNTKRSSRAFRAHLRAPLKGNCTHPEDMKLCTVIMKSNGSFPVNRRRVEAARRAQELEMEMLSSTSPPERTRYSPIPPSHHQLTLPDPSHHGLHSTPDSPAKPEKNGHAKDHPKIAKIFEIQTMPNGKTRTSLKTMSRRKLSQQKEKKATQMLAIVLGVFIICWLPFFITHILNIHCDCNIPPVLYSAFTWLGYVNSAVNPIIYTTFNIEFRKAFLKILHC
Muscarinic acetylcholine receptor M1 (Homo sapiens), sequence (P11229 whole entry, looked up): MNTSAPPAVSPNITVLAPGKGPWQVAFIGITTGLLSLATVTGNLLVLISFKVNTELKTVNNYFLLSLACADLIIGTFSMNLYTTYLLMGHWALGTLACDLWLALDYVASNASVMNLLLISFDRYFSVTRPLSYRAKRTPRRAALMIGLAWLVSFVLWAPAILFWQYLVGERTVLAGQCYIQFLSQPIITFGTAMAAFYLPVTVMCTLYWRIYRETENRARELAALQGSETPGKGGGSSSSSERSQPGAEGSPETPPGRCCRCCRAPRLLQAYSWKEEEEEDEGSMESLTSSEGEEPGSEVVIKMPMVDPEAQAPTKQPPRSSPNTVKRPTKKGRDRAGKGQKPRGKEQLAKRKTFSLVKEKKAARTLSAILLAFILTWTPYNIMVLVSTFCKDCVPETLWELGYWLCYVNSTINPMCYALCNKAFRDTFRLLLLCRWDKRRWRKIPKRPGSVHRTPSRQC

As to `CCCCCCCCC=O`, the Potency entry in [1], in experiment [2], in experiment [3], in experiment [6], in [7] and in experiment [8] was “inactive” throughout. For the same molecule, the Potency entry in [9], in experiment [10], in experiment [11], in [12], in experiment [13] and in experiment [14] was “inactive” in each case. For the same molecule, the Potency result in experiment [15], in [16], in experiment [17] and in [18] was “inactive” throughout. Moreover, the result in experiment [4] and in experiment [5] was inactive.

With `c1cc2c3c(c1)ccc1cccc(c13)C2`, the Potency entry in experiment [1], in experiment [2], in experiment [3], in [6], in [7] and in experiment [8] was “inactive” in each case. The Potency result in [9], in experiment [10], in [11], in experiment [12], in [13] and in experiment [14] was “inactive” each time. For the same molecule, the Potency result in experiment [16], in experiment [17] and in experiment [18] was “inactive” throughout. Moreover, the result in [4] and in experiment [5] was inactive.

`COc1cc(N)c(Cl)cc1C(=O)NC1CCN(CCCOc2ccc(F)cc2)CC1OC` (stereo unspecified): the Potency result in experiment [1], in [2], in [3], in experiment [6], in [7] and in experiment [8] was “inactive” each time. For the same molecule, the Potency entry in [9], in [10] and in experiment [19] was “inactive” in each case. Further, the outcome in experiment [4] and in experiment [5] was inactive. The results for the Potency in experiment [16] and in experiment [18] were 23.7 µM (active) and 11.9 µM (active), respectively.

With `CCC(=O)c1cccc(Cl)c1`, the Potency result in experiment [1], in [2], in experiment [3], in experiment [6], in experiment [7] and in [8] was “inactive” throughout. Further, the Potency result in experiment [9], in experiment [10], in experiment [11], in experiment [12], in [13] and in experiment [14] was “inactive” in each case. Besides, the Potency entry in [19], in [16], in experiment [17] and in [18] was “inactive” in each case. In addition, the result in [4] and in experiment [5] was inactive.

For the molecule `CC(C)NCC(O)COc1ccc(COCCOC(C)C)cc1` (stereo unspecified), the Potency entry in experiment [1], in experiment [2], in experiment [3], in experiment [6], in [7] and in [8] was “inactive” in each case. Moreover, the Potency entry in experiment [9], in experiment [10], in [11], in experiment [12], in experiment [13] and in [14] was “inactive” in each case. Further, the Potency entry in [15], in experiment [19] and in experiment [18] was “inactive” each time. The result in experiment [4] and in experiment [5] was inactive.

On to `CCn1cc(C(=O)O)c(=O)c2cc(F)c(N3CCNC(C)C3)c(F)c21` (stereo unspecified), for which the Potency result in experiment [1], in experiment [2], in [3], in [6], in [7] and in experiment [8] was “inactive” throughout. Further, the Potency result in [9], in experiment [10], in experiment [19], in [16], in experiment [20] and in experiment [17] was “inactive” in each case. Moreover, the Potency result in experiment [18] was “inactive”. The result in experiment [4] and in experiment [5] was inactive.

Consider `O=C1OC(=O)c2cccc3cccc1c23`, for which the Potency result in experiment [1], in experiment [3], in experiment [6], in [7], in experiment [8] and in experiment [9] was “inactive” throughout. Moreover, the Potency entry in [10], in experiment [11], in experiment [12], in experiment [13], in experiment [14] and in experiment [19] was “inactive” throughout. In addition, the Potency result in experiment [16], in experiment [17] and in [18] was “inactive” in each case. Besides, the Potency in experiment [2] was 27.6 µM (active). For the same molecule, the result in experiment [4] and in [5] was inactive.
